According to the supplement of paper PMC6555819:

Columns and labels:
Assay in all cases: PBM binding z-score (relative to random genomic background probes); higher = stronger binding; sequences stand for … in GC…GCGATTGACAGCGTAGAATGAAGG
[1] = test system: RARb homodimer (NR concentration 270 nM)
How it was run: (§1)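 Each nuclear receptor dimer, without ligand, was incubated for 1 h on custom Agilent 4×180K protein-binding microarrays. Binding was detected with antibodies against each partner (one per run), and scanned fluorescence was regression-normalized. The binding z-scores are referenced to random human genomic background probes.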

[2] = test system: RARg:RXRa (NR concentration 270 nM, RXRa partner concentration 90 nM)
How it was run: as §1

[3] = test system: RARg homodimer (NR concentration 270 nM)
How it was run: as §1

[4] = test system: RXRa DBDmut IVT, anti-RXR (DBD mutation: RXRa K156A/R161A, NR concentration 90 nM)
How it was run: as §1

[5] = test system: RXRa homodimer (NR concentration 180 nM)
How it was run: as §1

[6] = test system: THRa:RXRa (NR concentration 90 nM, RXRa partner concentration 90 nM)
How it was run: as §1

[7] = test system: THRa homodimer (NR concentration 90 nM)
How it was run: as §1

[8] = test system: VDR homodimer (NR concentration 270 nM)
How it was run: as §1

ATCTCTAGGTAACAAGTTCGGTGAAAGAGAGGAC
PBM binding z-score [1]: 1.21
PBM binding z-score [2]: 0.788
PBM binding z-score [3]: 0.885
PBM binding z-score [4]: 0.327
PBM binding z-score [5]: 0.444
PBM binding z-score [6]: 1.48
PBM binding z-score [7]: 0.922
PBM binding z-score [8]: 1.22

ACTATTAGTTGACTTAGGGCAACCGATACGACGC
PBM binding z-score [1]: 0.899
PBM binding z-score [2]: 0.818
PBM binding z-score [3]: 1.01
PBM binding z-score [4]: 0.684
PBM binding z-score [5]: 0.661
PBM binding z-score [6]: 1.53
PBM binding z-score [7]: 0.316
PBM binding z-score [8]: 0.121

TGTCAAAGTTCAATGGTAACGTAAGTATCCACAC
PBM binding z-score [1]: 3.32
PBM binding z-score [2]: 4.79
PBM binding z-score [3]: 5.39
PBM binding z-score [4]: 3.67
PBM binding z-score [5]: 3.74
PBM binding z-score [6]: 1.39
PBM binding z-score [7]: -0.627
PBM binding z-score [8]: 3.52

TCGCCTAGGTCATGCGGGCCAGTATAGTGTCGGC
PBM binding z-score [1]: 3.2
PBM binding z-score [2]: 3.96
PBM binding z-score [3]: 4.3
PBM binding z-score [4]: 1.28
PBM binding z-score [5]: 2.9
PBM binding z-score [6]: 3.29
PBM binding z-score [7]: 1.43
PBM binding z-score [8]: 0.82

AGAACGAGGGAAATGAGTTGATAGCACGGGTGGC
PBM binding z-score [1]: -0.754
PBM binding z-score [2]: -0.0436
PBM binding z-score [3]: 0.0126
PBM binding z-score [4]: -0.228
PBM binding z-score [5]: -0.0737
PBM binding z-score [6]: -0.188
PBM binding z-score [7]: -0.839
PBM binding z-score [8]: 0.141

ACTACAGGGTCATCGTAGGCCAGAGTACGCACAG
PBM binding z-score [1]: 3.45
PBM binding z-score [2]: 5.52
PBM binding z-score [3]: 5.09
PBM binding z-score [4]: 3.26
PBM binding z-score [5]: 5.9
PBM binding z-score [6]: 4.64
PBM binding z-score [7]: 1.27
PBM binding z-score [8]: 3.36

TCTTATAGATCAAGCAGGTTAAGAAAGCCTGAGT
PBM binding z-score [1]: 0.27
PBM binding z-score [2]: 0.242
PBM binding z-score [3]: 0.136
PBM binding z-score [4]: 1.03
PBM binding z-score [5]: 0.704
PBM binding z-score [6]: 0.558
PBM binding z-score [7]: -0.379
PBM binding z-score [8]: 0.389

CCTGCTAGGTCAATGATCAGCTAAAGCAGCTCGC
PBM binding z-score [1]: 2.32
PBM binding z-score [2]: 3.18
PBM binding z-score [3]: 4.16
PBM binding z-score [4]: 1.82
PBM binding z-score [5]: 1.83
PBM binding z-score [6]: 1.99
PBM binding z-score [7]: -0.185
PBM binding z-score [8]: -0.421

AGAATGAGGTTATACGTAGATCAGAGAAGAAAGT
PBM binding z-score [1]: 0.491
PBM binding z-score [2]: 1.83
PBM binding z-score [3]: 1.42
PBM binding z-score [4]: 1.87
PBM binding z-score [5]: 2.05
PBM binding z-score [6]: 2.25
PBM binding z-score [7]: 0.546
PBM binding z-score [8]: 0.887

ACTCGGAGGACAAAGGTCCGAGCTACGCCAGTGA
PBM binding z-score [1]: 0.57
PBM binding z-score [2]: 0.663
PBM binding z-score [3]: 0.927
PBM binding z-score [4]: 0.364
PBM binding z-score [5]: 0.0174
PBM binding z-score [6]: 0.646
PBM binding z-score [7]: -0.259
PBM binding z-score [8]: -0.261

ATATGTACGTTATCGGGTCATTCAGTTTGCGCAT
PBM binding z-score [1]: 2.25
PBM binding z-score [2]: 2.06
PBM binding z-score [3]: 1.64
PBM binding z-score [4]: 1.78
PBM binding z-score [5]: 2.34
PBM binding z-score [6]: 3.26
PBM binding z-score [7]: 2.69
PBM binding z-score [8]: 4.2

TGTCGAAGTTCAAAGGTAACGTAAGTATCCACAC
PBM binding z-score [1]: 2.43
PBM binding z-score [2]: 4.25
PBM binding z-score [3]: 3.04
PBM binding z-score [4]: 3.6
PBM binding z-score [5]: 5.18
PBM binding z-score [6]: 2.81
PBM binding z-score [7]: -0.0887
PBM binding z-score [8]: 2.72

CCTAGTTGGACAAGGTCACACACGCTATAGGTAC
PBM binding z-score [1]: 4.19
PBM binding z-score [2]: 4.24
PBM binding z-score [3]: 4.16
PBM binding z-score [4]: 1.75
PBM binding z-score [5]: 4.4
PBM binding z-score [6]: 3.93
PBM binding z-score [7]: 3.3
PBM binding z-score [8]: 3.14

TCTTGTAAATCAAGCAGGTTAAGAAAGCCTGAGT
PBM binding z-score [1]: 0.102
PBM binding z-score [2]: 0.0304
PBM binding z-score [3]: -0.176
PBM binding z-score [4]: 0.73
PBM binding z-score [5]: 0.26
PBM binding z-score [6]: 0.147
PBM binding z-score [7]: -0.571
PBM binding z-score [8]: -0.0324

CGAACTAGGTCATTGACAGGACAGCGAATAGTAA
PBM binding z-score [1]: 2.86
PBM binding z-score [2]: 4.65
PBM binding z-score [3]: 4.4
PBM binding z-score [4]: 2.19
PBM binding z-score [5]: 2.44
PBM binding z-score [6]: 2.9
PBM binding z-score [7]: 0.784
PBM binding z-score [8]: 1.31

ATCTCTAGGCAACCAAGTTCAGTGAATGCCGAAC
PBM binding z-score [1]: 1.25
PBM binding z-score [2]: 0.473
PBM binding z-score [3]: 0.591
PBM binding z-score [4]: 0.688
PBM binding z-score [5]: 0.505
PBM binding z-score [6]: 0.9
PBM binding z-score [7]: -0.255
PBM binding z-score [8]: 2.3

TGAATGAGGATAAAGATCAGGGAACGTGGCGTCG
PBM binding z-score [1]: -0.895
PBM binding z-score [2]: 0.0209
PBM binding z-score [3]: 0.399
PBM binding z-score [4]: -0.871
PBM binding z-score [5]: -0.0726
PBM binding z-score [6]: 1.33
PBM binding z-score [7]: 0.0902
PBM binding z-score [8]: -0.316

AGAACGAGGGCACGCTGAGTTGATAGTAGAGTAG
PBM binding z-score [1]: 1.25
PBM binding z-score [2]: 1.99
PBM binding z-score [3]: 2.41
PBM binding z-score [4]: 2.07
PBM binding z-score [5]: 1.34
PBM binding z-score [6]: 1.9
PBM binding z-score [7]: 0.0891
PBM binding z-score [8]: 1.95

ATCTCTAGGAAACCAAGTTCAGTGAATGCCGAAC
PBM binding z-score [1]: 1.32
PBM binding z-score [2]: 0.329
PBM binding z-score [3]: 0.454
PBM binding z-score [4]: 0.614
PBM binding z-score [5]: 0.323
PBM binding z-score [6]: 0.46
PBM binding z-score [7]: 0.191
PBM binding z-score [8]: 2.72

TCGAGTAGGGTAGGGGCATTCAGAATGGCGTCGA
PBM binding z-score [1]: 0.89
PBM binding z-score [2]: -0.0257
PBM binding z-score [3]: -0.315
PBM binding z-score [4]: 0.328
PBM binding z-score [5]: 0.411
PBM binding z-score [6]: 0.763
PBM binding z-score [7]: 0.794
PBM binding z-score [8]: 0.663

CCTTACGCGTCAAGGTTATAGCACGGGTGGTACG
PBM binding z-score [1]: 0.818
PBM binding z-score [2]: 0.576
PBM binding z-score [3]: 0.348
PBM binding z-score [4]: 0.122
PBM binding z-score [5]: 1.06
PBM binding z-score [6]: 1.5
PBM binding z-score [7]: 0.517
PBM binding z-score [8]: 0.299

CGTCCAAGGTCAGCAGGTCAGCGAAAGCGACGTG
PBM binding z-score [1]: 5.14
PBM binding z-score [2]: 6.69
PBM binding z-score [3]: 7.16
PBM binding z-score [4]: 2.52
PBM binding z-score [5]: 5.67
PBM binding z-score [6]: 4.07
PBM binding z-score [7]: 2.74
PBM binding z-score [8]: 1.83

CGAACGAGGGCATGAGTTGATAGCAAATGCCGAT
PBM binding z-score [1]: 0.843
PBM binding z-score [2]: 1.54
PBM binding z-score [3]: 2
PBM binding z-score [4]: 2.58
PBM binding z-score [5]: 1.17
PBM binding z-score [6]: 1.48
PBM binding z-score [7]: -0.132
PBM binding z-score [8]: 2.02

CGTCAAAGTTCAGGGTAACGTAACAGAAAGCAGC
PBM binding z-score [1]: 3.13
PBM binding z-score [2]: 4.04
PBM binding z-score [3]: 4.74
PBM binding z-score [4]: 3.74
PBM binding z-score [5]: 2.91
PBM binding z-score [6]: 2.14
PBM binding z-score [7]: 0.495
PBM binding z-score [8]: 2.51

CCCAGTTGGTCAAGGTCACACACGCTATAGGTAC
PBM binding z-score [1]: 4.34
PBM binding z-score [2]: 4.75
PBM binding z-score [3]: 4.74
PBM binding z-score [4]: 2.13
PBM binding z-score [5]: 4.74
PBM binding z-score [6]: 4.16
PBM binding z-score [7]: 4.46
PBM binding z-score [8]: 4.2

GGAACGAGGGCATTCGAGTTGATAGGATGGCGAT
PBM binding z-score [1]: 0.729
PBM binding z-score [2]: 1.11
PBM binding z-score [3]: 1.28
PBM binding z-score [4]: 3.32
PBM binding z-score [5]: 0.734
PBM binding z-score [6]: 3.21
PBM binding z-score [7]: -0.299
PBM binding z-score [8]: 2.9

ATATGTTGGTTAGCTGGGGTCATTCAGACTAGGC
PBM binding z-score [1]: 3.55
PBM binding z-score [2]: 3.66
PBM binding z-score [3]: 2.3
PBM binding z-score [4]: 1.91
PBM binding z-score [5]: 4.97
PBM binding z-score [6]: 4.21
PBM binding z-score [7]: 3.57
PBM binding z-score [8]: 5.32

AGGATGAGGTTATTAAGATCAGGGAATTGCGGTC
PBM binding z-score [1]: 1.49
PBM binding z-score [2]: 1.41
PBM binding z-score [3]: 1.1
PBM binding z-score [4]: 1.78
PBM binding z-score [5]: 1.9
PBM binding z-score [6]: 2.24
PBM binding z-score [7]: 1.47
PBM binding z-score [8]: 1.97
